Results filed as inconclusive are left out. Active and inactive are the calls of the source. Calls come from the whole dose curve; as a rule, active = well fitted inhibition curve with a large enough effect; inconclusive = small, poorly fitted or top-dose-only effect; inactive = flat fitted curve, though single readings scatter.
System: N140
Test: qHTS profiling for inhibitors of Plasmodium falciparum proliferation (AID 504749); note: nearly all actives have a fitted effect of over 60% in size;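 for activity, negative = inhibition: 0% = DMSO vehicle and full inhibition = artemisinin control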
Settings: P. falciparum in erythrocytes, SYBR Green DNA, 72 h; series mostly up to 28.7 µM; activity, negative = inhibition: at the top concentration
In short: (§1)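 P. falciparum-infected erythrocytes (0.3% parasitemia, 2.5% hematocrit final) were exposed to compounds for 72 h at 37 C in 5% CO2, then lysed with SYBR Green buffer overnight at room temperature; parasite DNA fluorescence was normalized to artemisinin and DMSO controls.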
Potency is the fitted concentration of half-maximal effect.

Row | Compound | activity, negative = inhibition | Potency
1 | O=[N+]([O-])c1ccccc1 | 15.5% (inactive) | 
2 | O=C1CC[C@@]2(O)C3Cc4ccc(O)c5c4C2(CCN3CC2CC2)[C@H]1O5 (stereo not given in full) | -7.74% (inactive) | 
3 | O=C/C=C/c1ccccc1 | 6.05% (inactive) | 
4 | CCNC(C)Cc1cccc(C(F)(F)F)c1 (stereo not given) | 2.3% (inactive) | 
5 | CC1CCC(C(C)C)C(OC(=O)c2ccccc2N)C1 (stereo not given) | -0.609% (inactive) | 
6 | CCOP(=O)(OCC)O/C(=C/Cl)c1ccc(Cl)cc1Cl | -23.1% (inactive) | 
7 | c1csc(C2(N3CCCCC3)CCCCC2)c1 | 1.68% (inactive) | 
8 | CCN(CC)C(=O)/C(Cl)=C(\C)OP(=O)(OC)OC | 2.79% (inactive) | 
9 | c1ccc(C2(N3CCCC3)CCCCC2)cc1 |  | 12.6 µM (active)
10 | [Cl-].[Cl-].[Hg+2] |  | 10 µM (active)
11 | CCC1(CC)C(=O)NC(=O)N(C)C1=O | -5.39% (inactive) | 
12 | c1cc2c(c(NC3=NCCN3)c1)CCCC2 | 0.276% (inactive) | 
13 | N#CC(C#N)=Cc1cc(O)c(O)c(O)c1 |  | 15.8 µM (active)
14 | C=CCC1(C(C)CCC)C(=O)N=C(S)NC1=O (stereo not given) | 1.82% (inactive) | 
15 | F/C(COc1ccc2c(c1)[nH]c1ccccc12)=C1/CN2CCC1CC2 |  | 10 µM (active)
16 | Oc1cccc[c]1[Hg][Cl] |  | 5.01 µM (active)
17 | ClC1C(Cl)C(Cl)C(Cl)C(Cl)C1Cl (stereo not given) | 9.89% (inactive) | 
18 | CCCCCCCCCC(=O)O[C@H]1CC[C@H]2[C@@H]3CCC4=CC(=O)CC[C@]4(C)[C@H]3CC[C@]12C | -2.52% (inactive) | 
19 | CCC1(c2ccccc2)C(=O)NC(=O)N(C(=O)c2ccccc2)C1=O (stereo not given) | 11.5% (inactive) | 
20 | COc1ccc2c(c1OC)C(=O)OC2C1c2cc3c(cc2CCN1C)OCO3 (stereo not given) | 4.29% (inactive) | 
21 | C=CCN=C=S | 6.94% (inactive) | 
22 | OC(c1ccccc1)(c1ccccc1)C1CN2CCC1CC2 (stereo not given) | -25.7% (inactive) | 
23 | CCOc1ccc2c3c1O[C@H]1[C@@H](O)C=C[C@H]4[C@@H](C2)N(C)CC[C@@]341 | -15.8% (inactive) | 
24 | Cc1sc2ccccc2c1CC1=NCCN1 | 12.4% (inactive) | 
25 | O=C1CN=C(c2ccccc2)c2cc(Cl)ccc2N1CC1CC1 | -15.6% (inactive) | 
26 | CC(C)Nc1ccc(Nc2ccccc2)cc1 |  | 7.94 µM (active)
27 | CC12NC(Cc3ccccc31)c1ccccc12 (stereo not given) | -58.7% (inactive) | 
28 | c1ccc2cc(CC3=NCCN3)ccc2c1 | 4.59% (inactive) | 
29 | CCCN1CCCC2Cc3[nH]ncc3CC21 (stereo not given) | 9.97% (inactive) | 
30 | Oc1cc(Cl)c(Cl)cc1Cl | -16.1% (inactive) | 

System: P93_24
Test: as above
Settings: P. falciparum in erythrocytes, SYBR Green DNA, 72 h; series mostly up to 28.7 µM; activity, negative = inhibition: at the top concentration
In short: as §1

Row | Compound | activity, negative = inhibition | Potency
31 | O=[N+]([O-])c1ccccc1 | 3.33% (inactive) | 
32 | O=C1CC[C@@]2(O)C3Cc4ccc(O)c5c4C2(CCN3CC2CC2)[C@H]1O5 (stereo not given in full) | 1.41% (inactive) | 
33 | O=C/C=C/c1ccccc1 | 6.86% (inactive) | 
34 | CCNC(C)Cc1cccc(C(F)(F)F)c1 (stereo not given) | 9.55% (inactive) | 
35 | CC1CCC(C(C)C)C(OC(=O)c2ccccc2N)C1 (stereo not given) | -21.7% (inactive) | 
36 | c1csc(C2(N3CCCCC3)CCCCC2)c1 | -11.2% (inactive) | 
37 | CCN(CC)C(=O)/C(Cl)=C(\C)OP(=O)(OC)OC | -2.8% (inactive) | 
38 | c1ccc(C2(N3CCCC3)CCCCC2)cc1 |  | 5.62 µM (active)
39 | CCC1(CC)C(=O)NC(=O)N(C)C1=O | -3.68% (inactive) | 
40 | c1cc2c(c(NC3=NCCN3)c1)CCCC2 | -18.1% (inactive) | 
41 | N#CC(C#N)=Cc1cc(O)c(O)c(O)c1 |  | 5.01 µM (active)
42 | C=CCC1(C(C)CCC)C(=O)N=C(S)NC1=O (stereo not given) | 1.79% (inactive) | 
43 | F/C(COc1ccc2c(c1)[nH]c1ccccc12)=C1/CN2CCC1CC2 |  | 6.31 µM (active)
44 | Oc1cccc[c]1[Hg][Cl] |  | 6.31 µM (active)
45 | C[C@H]1CCC[C@H](O)CCCCCc2cc(O)cc(O)c2C(=O)O1 | -24.9% (inactive) | 
46 | ClC1C(Cl)C(Cl)C(Cl)C(Cl)C1Cl (stereo not given) | 5% (inactive) | 
47 | CCCCCCCCCC(=O)O[C@H]1CC[C@H]2[C@@H]3CCC4=CC(=O)CC[C@]4(C)[C@H]3CC[C@]12C | -4.89% (inactive) | 
48 | CCC1(c2ccccc2)C(=O)NC(=O)N(C(=O)c2ccccc2)C1=O (stereo not given) | 6.75% (inactive) | 
49 | COc1ccc2c(c1OC)C(=O)OC2C1c2cc3c(cc2CCN1C)OCO3 (stereo not given) | -3.05% (inactive) | 
50 | C=CCN=C=S | 7.3% (inactive) | 
51 | OC(c1ccccc1)(c1ccccc1)C1CN2CCC1CC2 (stereo not given) | -27% (inactive) | 
52 | CCOc1ccc2c3c1O[C@H]1[C@@H](O)C=C[C@H]4[C@@H](C2)N(C)CC[C@@]341 | -19.2% (inactive) | 
53 | Cc1sc2ccccc2c1CC1=NCCN1 | -20.1% (inactive) | 
54 | O=C1CN=C(c2ccccc2)c2cc(Cl)ccc2N1CC1CC1 | -17.2% (inactive) | 
55 | CC(C)Nc1ccc(Nc2ccccc2)cc1 |  | 7.94 µM (active)
56 | CC12NC(Cc3ccccc31)c1ccccc12 (stereo not given) |  | 10 µM (active)
57 | c1ccc2cc(CC3=NCCN3)ccc2c1 | -9.15% (inactive) | 
58 | CCCN1CCCC2Cc3[nH]ncc3CC21 (stereo not given) | 0.193% (inactive) | 
59 | Oc1cc(Cl)c(Cl)cc1Cl | 2.15% (inactive) | 
60 | CN1[C@@H]2CC[C@H]1CC(OC1c3ccccc3CCc3ccccc31)C2 (stereo not given in full) |  | 3.98 µM (active)
